Only some compounds are listed: those with a hit (about 5% of all), similar ones and a draw of the others.
EBI2 antag: EBI2 receptor antagonists, beta-arrestin recruitment, primary screen, cell-based, luminescence, 7a,25-OHC stimulation, uHTS | G-protein coupled receptor 183 (Homo sapiens), P32249 | 7a,25-OHC stimulated | inhibition, % at 5 µM | 0.81% of 360,000 active; in the data active = inhibition above about 38%;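 also: enzyme fragment complementation signal reports receptor beta-arrestin coupling in cells; 0% = agonist plus DMSO wells and 100% = wells without agonist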
SENP8 block-1: SENP8 protease inhibitors, primary screen, biochemical, luminescence; Sentrin-specific protease 8 (Homo sapiens), Q96LD8; purified SENP8, Z-RLRGG-aminoluciferin cleavage; inhibition, % at 10 µM; 1.2% of 330,000 active; AID 2540, 2010; in the data active = inhibition above about 50%
Target sequence (Q96LD8 whole entry, looked up): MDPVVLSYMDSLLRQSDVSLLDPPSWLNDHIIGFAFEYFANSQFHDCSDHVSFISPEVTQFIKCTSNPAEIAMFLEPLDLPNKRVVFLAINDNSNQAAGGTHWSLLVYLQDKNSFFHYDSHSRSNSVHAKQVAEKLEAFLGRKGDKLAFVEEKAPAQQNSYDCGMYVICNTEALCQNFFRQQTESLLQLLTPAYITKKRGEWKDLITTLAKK
AHR activator: AHR activators, primary screen, cell-based, luminescence, luciferase reporter, human; Aryl hydrocarbon receptor (Homo sapiens), P35869; AHR-responsive luciferase reporter cells; activation, % at 5 µM; 2.5% of 320,000 active; in the data active = activation above about 47%;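 also: 0% = vehicle wells and 100% = reference agonist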
SENP8 block-2: human SENP8 protease inhibitors, primary screen, biochemical, fluorescence, Nedd8 protein substrate, uHTS; Sentrin-specific protease 8 (Homo sapiens), Q96LD8; recombinant SENP8; inhibition, % at 20 µM; 0.64% of 360,000 active; in the data active = inhibition mostly above about 40%, no sharp cut-off; inactive = mostly below about 27%
SENP7 inh: SENP7 protease inhibitors, primary screen, biochemical, luminescence, uHTS. recombinant SENP7, Z-RLRGG-aminoluciferin luminescence, 40 min. inhibition, % at 5 µM. Sentrin-specific protease 7 (Homo sapiens), Q9BQF6. 1.5% of 330,000 active. AID 434973, 2010;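 active = inhibition above about 50% at the single test dose, limit read from the data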;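 also: plate controls were DMSO with enzyme for no effect and no enzyme buffer wells for full effect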
SENP6 inh: SENP6 protease inhibitors, primary screen, biochemical, luminescence, uHTS; inhibition, % at 10 µM; AID 2599, 2010; Recombinant SENP6 catalytic domain, aminoluciferin luminescence; 1.8% of 330,000 active; Sentrin-specific protease 6 (Homo sapiens), Q9GZR1;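 active = inhibition above about 50% at the single tested dose, limit read from the data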;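 also: plate controls were DMSO wells with enzyme for no effect and DMSO wells lacking enzyme for full effect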
Target sequence (Q9GZR1 628-1112 limits assumed): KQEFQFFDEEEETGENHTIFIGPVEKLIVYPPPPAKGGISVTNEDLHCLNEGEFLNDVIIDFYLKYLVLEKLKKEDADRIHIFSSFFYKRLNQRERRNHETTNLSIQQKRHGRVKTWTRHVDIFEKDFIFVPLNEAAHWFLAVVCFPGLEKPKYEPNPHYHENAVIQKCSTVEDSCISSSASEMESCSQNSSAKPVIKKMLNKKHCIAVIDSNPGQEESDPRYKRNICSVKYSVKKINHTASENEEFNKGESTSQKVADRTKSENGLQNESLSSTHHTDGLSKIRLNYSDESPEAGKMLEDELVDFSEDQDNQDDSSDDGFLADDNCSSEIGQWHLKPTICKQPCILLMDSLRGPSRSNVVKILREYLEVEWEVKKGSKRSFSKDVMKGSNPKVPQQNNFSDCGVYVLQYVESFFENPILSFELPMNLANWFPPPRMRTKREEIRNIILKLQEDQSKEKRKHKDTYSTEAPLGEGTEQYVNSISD
SENP8 confirm: SENP8 protease inhibitors, retest, confirmation, biochemical, luminescence, single concentration; shares compounds with SENP7 inh; Recombinant SENP8, Z-RLRGG-aminoluciferin luminescence, 60 min; inhibition, % at 12.5 µM; 40% of 6,200 active;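 active = mean inhibition across replicates above about 50%, limit read from the data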
SENP6 confirm: SENP6 protease inhibitors, confirmation, biochemical, luminescence, single concentration; AID 488915, 2010; inhibition, % at 12.5 µM; 58% of 6,200 active; recombinant SENP6, Z-RLRGG-aminoluciferin luminescence; shares compounds with SENP7 inh
SENP7 confirm: SENP7 protease inhibitors, retest, confirmation, biochemical, luminescence, single concentration. inhibition, % at 12.5 µM. AID 488917, 2010. recombinant SENP7, Z-RLRGG-aminoluciferin luminescence, 40 min. 69% of 6,200 active. shares compounds with SENP7 inh
Casp3 SENP sel: caspase-3 protease inhibitors, confirmation, selectivity assay for SENP inhibitor project, biochemical, single concentration. purified caspase-3, Z-DEVD-aminoluciferin luminescence, 60 min. 60% of 6,200 active. shares compounds with SENP7 inh. inhibition, % at 12.5 µM. AID 488918, 2010;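 active = mean inhibition above about 50%, limit read from the data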;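 also: plate controls were enzyme with DMSO for no effect and wells without caspase-3 for full effect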
Luc interf: counter-screen for SENP inhibitors: luminescence interference | shares compounds with SENP7 inh | Pre-incubated SENP8/Z-RLRGG-aminoluciferin, luciferase luminescence interference | inhibition, % at 12.5 µM | 39% of 6,200 active;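 active = mean inhibition above about 50% when retested at one dose, limit read from the data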;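 also: plate controls were DMSO wells with completed reaction for no effect and substrate without enzyme for full effect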
* hit, by the source's call; i = inactive; / = no result given.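 The calls were made as follows, unless noted: active = mean inhibition above about 50% in the one-dose retest (limit read from the data); inactive = the rest.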

SMILES | EBI2 antag | SENP8 block-1 | AHR activator | SENP8 block-2 | SENP7 inh | SENP6 inh | SENP8 confirm | SENP6 confirm | SENP7 confirm | Casp3 SENP sel | Luc interf
O=[N+]([O-])c1nn(-c2ccc3c(c2)OCCO3)n(O)c1=NCc1ccccc1Cl | -5.4 | 8.5 | -0.2 | 17.2 | 63.7* | 27.4 | 10.3 | 31.7 | 64.6* | 12.9 | 7.0
Cc1cccc([C@@H]2C[C@H]3CN(Cc4cccc(Cl)c4)C(=O)[C@]34CCCN24)n1 | 3.7 | -11.0 | 0.6 | 7.6 | 3.6 | -9.2 | / | / | / | / | /
CCOc1ccc(NC(=O)c2ccc(NC(=O)CSc3nc4ccccc4c(=O)[nH]3)cc2)cc1 | 1.2 | 5.3 | -1.3 | -5.3 | -1.4 | -2.1 | / | / | / | / | /
COc1ccc2nc(N)sc2c1 | -9.8 | -11.1 | 19.9 | 1.8 | 1.8 | -1.9 | / | / | / | / | /
Cc1nc2ccccc2n1/N=C/c1ccc([N+](=O)[O-])s1 | 2.1 | 33.0 | 52.0* | 34.1 | 11.1 | 73.3* | -9.3 | 14.2 | 1.1 | -2.9 | -3.6
CN(C)/C=C(\c1cnc(Cl)s1)S(=O)(=O)c1ccccc1 | -11.9 | -2.1 | -0.9 | 9.4 | 6.3 | 11.7 | / | / | / | / | /
Cc1nc2nc(-c3cccs3)[nH]c2cc1Br | 7.4 | 90.1* | 58.4* | -206.9 | 89.9* | 91.0* | 92.1* | 92.0* | 98.9* | 92.7* | 45.7
Cc1ccc(-c2cc(C(F)F)n3ncc(C(=O)N4CCCCC4c4cccnc4)c3n2)cc1 (configuration not stated) | 5.5 | -7.3 | 4.4 | -396.6 | 2.6 | -19.8 | / | / | / | / | /
CC(=O)Nc1ccc(N=Cc2c(O)c(C(=O)Nc3ccccc3)cc3ccccc23)cc1 | / | 72.4* | 29.0 | / | 30.3 | 45.1 | 20.7 | 15.8 | 19.6 | 14.4 | 10.9
O=C(c1cnn(-c2ccccc2)c1)c1cc(Br)ccc1O | -18.3 | -13.2 | 3.4 | 23.9 | -3.7 | -7.3 | / | / | / | / | /
Cc1cc(C(=O)COC(=O)C2=COCCO2)c(C)n1-c1ccccc1 | -12.9 | 83.0* | -3.2 | 25.8 | 84.6* | 85.4* | 82.9* | 82.9* | 95.9* | 87.6* | 78.1*
COc1ccc(CSc2nc3ccccc3[nH]2)cc1 | -5.1 | 87.7* | -2.5 | 26.7 | 94.2* | 96.1* | 92.3* | 93.7* | 100.4* | 92.0* | 92.6*
CCNC(=O)C1(C)CCCN1C(=O)c1cc(C)on1 (configuration not stated) | -3.7 | / | / | 27.5 | / | / | / | / | / | / | /
COc1ccc(Cl)cc1CNC[C@H]1O[C@@H](n2ccc(N)nc2=O)[C@H](O)[C@@H]1O | 1.4 | / | / | 9.6 | / | / | / | / | / | / | /
COc1ccc(Cl)cc1C(=O)Nc1nc2ccccc2[nH]1 | -0.3 | 89.5* | 30.5 | -310.2 | 98.3* | 95.6* | 82.6* | 91.1* | 102.0* | 95.6* | 79.8*
CN(C)c1ccc(C(=O)/C=C/c2ccccc2)cc1 | 76.0* | 63.1* | 5.6 | 8.7 | 78.9* | 84.1* | 26.7 | 17.3 | 56.5* | 29.7 | 45.4
Cc1cc(C)c2[nH]c(C(=O)Nc3ccc4c(c3)OCO4)cc2c1 | 8.6 | -3.5 | -2.0 | -40.3 | 8.3 | -5.7 | / | / | / | / | /
O=S(=O)(/N=C(/Nc1nc2ccccc2s1)c1ccccc1)c1ccccc1 | -9.1 | 60.1* | 13.2 | -8.0 | 14.9 | 71.7* | 0.6 | 6.6 | 8.7 | 11.9 | 22.8
O=C(CCCOc1ccc(Cl)cc1Cl)Nc1ccccc1C(=O)O | -4.7 | 71.1* | 10.2 | -3.1 | -0.5 | 85.8* | 83.1* | 82.4* | 89.7* | 64.2* | 82.5*
COc1ccc(-c2ccc(-c3noc(-c4ccccc4C)n3)c(OC)n2)cc1 | 26.1 | 0.4 | 2.3 | -417.3 | 0.7 | -13.9 | / | / | / | / | /
N=C1SCC(=O)N1c1nc(-c2ccccc2)cs1 | -26.8 | 89.3* | 11.8 | 9.6 | 86.6* | 96.1* | -5.3 | 3.8 | -5.9 | 42.0 | -5.0
Cc1ccnc(NC(=O)c2ccc3c(c2)NC(=O)C(C)S3)c1 (configuration not stated) | 1.8 | 41.3 | -6.5 | 5.2 | 24.8 | 55.3* | 19.9 | 35.7 | 27.2 | 36.0 | 33.6
CN(C)c1ccc(N=Nc2ccc(C(=O)O)cc2)cc1 | 9.0 | 86.5* | -0.9 | -21.6 | 87.3* | 92.6* | 89.4* | 90.8* | 100.6* | 72.9* | 58.3*
CCCCCCSc1ccc(-c2nc3ccccn3c2NCCCC)cc1 | 17.3 | -4.0 | -1.0 | i | -4.1 | -1.2 | / | / | / | / | /
O=C(COc1ccccc1)Nc1c2c(nn1-c1ccc(F)cc1)CS(=O)(=O)C2 | 1.3 | -0.7 | 1.2 | 3.7 | 2.8 | -0.5 | / | / | / | / | /
SMILES | EBI2 antag | SENP8 block-1 | AHR activator | SENP8 block-2 | SENP7 inh | SENP6 inh | SENP8 confirm | SENP6 confirm | SENP7 confirm | Casp3 SENP sel | Luc interf
Oc1cccc(CN2CCOCC2)c1O | -11.7 | / | / | 36.4 | / | / | / | / | / | / | /
COc1ccccc1C(=O)Nc1nnc(SCC(=O)Nc2ccc3c(c2)oc2ccccc23)s1 | -4.5 | 21.8 | 4.8 | -94.6 | 73.9* | 34.1 | 19.3 | -7.4 | 11.6 | 14.0 | -0.7
O=C(N/N=C/c1ccc(OC2CSC2)cc1)c1ccccc1 | 10.2 | 51.8* | 3.0 | 14.6 | 0.5 | 62.4* | 6.8 | 2.6 | 9.8 | 25.2 | -6.0
C/C(=N\OC(=O)Nc1ccccc1)c1ccc(C)cc1 | 9.3 | 69.6* | 5.6 | 28.0 | 73.4* | 67.4* | 82.2* | 82.9* | 96.3* | 78.6* | 77.6*
CCOC(=O)C1CCN(C2=C(NS(=O)(=O)c3ccc(Br)cc3)C(=O)c3ccccc3C2=O)CC1 | 12.3 | 15.8 | 4.2 | 50.4* | 37.1 | 53.3* | 12.4 | 28.2 | -2.7 | 7.1 | -1.1
S=C(Nc1ccccc1)Nc1nc2ccccc2n1CCOc1ccccc1 | 31.9 | -12.7 | 19.3 | -5.2 | 1.3 | -19.0 | / | / | / | / | /
Cc1cc2ncc(-c3ccccc3)nc2cc1C | 15.1 | 95.1* | 19.9 | -5.5 | 96.9* | 95.1* | 96.9* | 99.1* | 102.3* | 96.1* | 91.9*
